Molecules are shown by their SMILES. This is part of a sample that, as a whole, favours compounds with a hit. Of some 83,000 tested, about 20% had one in any assay.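 Interpretation: 100, growth as untreated; towards 0, rising growth inhibition; 0, no net growth; 0 to -100, cell death. Compounds scoring below 10 were considered active.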 Values without a mark were called inactive. The source made the active and inactive calls.

In this experiment the test system is MDA-MB-468 breast. In words: NCI-60 one-dose screen, 48 h (100 = growth as untreated, 0 = no growth, -100 = all killed). As to conditions: 10 µM unless noted.
For `COc1cc(/C=C/C(=O)c2ccc(C(F)(F)F)cc2)ccc1Oc1nc(NCCO)nc(N2CCOCC2)n1`, the growth is 85.6%.
The figure for `O=C1/C(=C\c2cn(CC(O)CN3CCCCC3)c3ccccc23)c2ccccc2N1c1c(Cl)cccc1Cl` (stereo not drawn) is -93.3% (active); for `O=S(=O)(NCCNc1nccc(-c2c(-c3ccc(F)c(O)c3)nc3sccn23)n1)c1ccc(Cl)cc1` it is 19.5%.

The values are drawn from PubChem BioAssay (NCI).
